# Experimental data as given in PubChem BioAssay AID1259415 (National Center for Advancing Translational Sciences (NCATS), 2018).
# Values joined by “and” are separate entries in the source; they are usually repeats but may differ in a detail not shown here. Identical values can stand only once. Screen size: about 410,000 compounds; about 18,000 (4.4%) were called active. Roughly 7% stayed inconclusive and do not appear here. The sample holds actives, similar compounds and a random draw of the others, so the mix is not that of the screen. A number with no mark means an inactive call. Cut-off read from the data, not from the text of the source: active = activity change below about -60%; inconclusive = no clear call, values can overlap the other calls; inactive = above about -39%.
# Experiment: qHTS Assay for inhibitors of the human cytomegalovirus (HCMV)
# Conditions: HFF cells, HCMV-luciferase reporter, 72 h; at 57.5 µM; hits give low values
# Outline: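 HFF cells seeded 16 h at 37C, treated with compounds, infected with luciferase-reporter HCMV at MOI 1 PFU/cell; luciferase read at 72 h post infection, normalized to buffer-only and Salinomycin controls.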
# % is set by controls: 0 for no effect and ±100 for the full control effect.
row,SMILES,"activity change, negative = inhibition"
1,CC(=O)Nc1ccc(S(=O)(=O)N2CCC(C(=O)NC3CC3)CC2)cc1,6.71%
2,COc1ccc(OC)c(NC(=O)C2CCCN(S(=O)(=O)c3ccc4c(c3)CCCC(=O)N4)C2)c1 (configuration not stated),5.92%
3,Cc1ccc(C(=O)Nc2nc(N)n(-c3ccccc3)n2)cc1,68.4%
4,CSc1oc(-c2cccs2)nc1S(=O)(=O)c1ccc(Br)cc1,29.5%
5,CCOC(=O)c1c(C)oc2ccc(N(C(=O)c3ccncc3)S(=O)(=O)c3ccc(CC)cc3)cc12,-6.14%
6,Fc1ccccc1OCCCCn1cncn1,-9.84%
7,Cc1ccccc1NC(=S)N(CCCN1CCOCC1)Cc1cccs1,-30.9%
8,CC(C)NC(=O)Nc1cccc2c1O[C@@H](CN(C)S(=O)(=O)c1ccc(F)cc1)[C@@H](C)CN([C@H](C)CO)C2=O,7.5%
9,COc1ccc(CCNC(=O)CCc2cn(C)c3ccccc23)c(OC)c1,-11%
10,Cc1noc2ncnc(NCc3ccccc3Cl)c12,-26.2%
11,COc1ccc(NC(C)=O)cc1NC(=O)CN1CCN(c2ccc(F)cc2)CC1,-5.69%
12,Cc1ccc(-n2nc3c(c2NC(=O)CCC2CCCCC2)CS(=O)C3)cc1 (configuration not stated),-68.2% (active)
13,Cc1cc(F)ccc1S(=O)(=O)Nc1ccc(C(=O)N(C)Cc2ccco2)cc1,-17.3%
14,N#C/C(=C/c1cccc([N+](=O)[O-])c1)c1nnc2n1CCCCC2,-95.5% (active)
15,CCN1CCc2nc(NC(=O)c3cc(F)c(F)cc3Cl)sc2C1,-0.35%
16,CC(C)(C)OC(=O)N1CCC(c2c(C(=O)NCc3ccccn3)cnn2-c2ccc(F)cc2)CC1,14.7%
17,Cc1nc(CNS(=O)(=O)c2ccc(Oc3ccccc3)cc2)cs1,-90.1% (active)
18,Cc1cccc(NC(=O)Cn2c(C(F)(F)F)nc3ccccc32)c1C,-9.72%
19,CSCC[C@H](NC(=O)N1CCn2c1nc1ccccc12)C(=O)NC1CCCCC1,-35.1%
20,O=C(NCCc1ccc(Cl)cc1)c1ccc2c(c1)N(Cc1ccc(F)cc1)C(=O)CS2,2.62%
21,COc1ccccc1NC(=O)c1cc(Cl)nnc1Cl,-22.5%
22,COc1ccc(NC(=O)c2ccc3nc(C(C)C)oc3c2)cc1OC,6.52%

row,SMILES,"activity change, negative = inhibition"
1,CCCc1ccc(OCc2ccc(C(=O)N/N=C/c3cccc([N+](=O)[O-])c3)o2)c(OC)c1,-67.9% (active)
2,CCc1cc2c(cc3c(=O)n(CC(=O)N4CCN(c5cc(Cl)ccc5C)CC4)ncn32)s1,85.8%
3,CC(=NNC(=S)N1CCCCCC1)c1ccccn1,-98.7% (active)
4,Cc1c(Cl)cccc1NC(=O)N1CCN(C(=O)c2nsc3ccccc23)CC1,0%
5,Cc1cccc(Cn2c(SCc3ccc(C(=O)N4CCC(C)CC4)cc3)nc3ccncc32)c1,-62.6% (active)
6,CCc1ccc(N(CC)c2ncnc3nc[nH]c23)cc1,-84.7% (active)
7,COc1ccc(Cl)cc1N(C)C(=O)c1cc2c(=O)oc3ccc(C)cc3c2s1,-13.9%
8,CC(=O)c1ccc(N2CCN(C3C(=O)c4ccccc4N3C(C)=O)CC2)cc1 (configuration not stated),0%
9,COc1ccc(S(=O)(=O)Nc2cccnc2)c(Cl)c1Cl,-8.35%
10,Cn1nccc1/C=N\NC(=O)c1ccc(Cl)cc1,45.6%
11,CCS(=O)(=O)N1CCC(N2CCN(c3ccccc3)CC2)CC1,12.5%
12,COc1ccccc1OCCCn1c(-c2ccc(Cl)cc2)nc2ccccc2c1=O,39.4%
13,Cc1cccc(N(Cc2ccccc2)C(=O)c2ccccc2F)c1,1.73%
14,Cc1ccc2c(c1)N(C(=O)CCC(=O)NCc1ccccc1F)CC(C)O2 (configuration not stated),8.23%
15,CCn1c(CSCc2c(Cl)cccc2Cl)n[nH]c1=S,-67.6% (active)
16,O=C(NCC(c1cccnc1)N1CCc2ccccc21)c1cccc(C(F)(F)F)c1 (configuration not stated),-36.7%
17,COc1ccc(-c2cc(-c3ccccc3)nc3c2COc2ccc(Cl)cc2-3)cc1,9.57%
18,CN(CC(=O)Nc1ccccc1Cl)C(=O)COc1cccc2c1OC(C)(C)C2,-11.1%
19,O=C1/C(=C/c2cccs2)CCC1C1CCCC1 (configuration not stated),-34.7%
20,Fc1cccc(-n2ncc3c2ncn2nc(-c4ccccc4Cl)nc32)c1,-25.2%
21,Cc1cc(C)n2nc(CNS(=O)(=O)c3c(F)c(F)c(F)c(F)c3F)nc2n1,0%
22,CCOc1ccc(CN2CCN(CCCc3ccccc3)C(CCO)C2)cc1 (configuration not stated),37.5%

row,SMILES,"activity change, negative = inhibition"
1,CCOc1ccc(NC(=O)c2cn(C3CCCCC3)c(=O)c3c2c2ccccc2n3C)cc1,-4.97%
2,Cc1ccc(-n2c(SCC(=O)NCCC3=CCCCC3)nc3n[nH]c(C)c3c2=N)cc1Cl,-93.6% (active)
3,COC(=O)C(C)N(C#N)c1nc(C)nc(C)n1 (configuration not stated),-110% (active)
4,O=C(Nc1ccc(O)c(-c2nc3ccccc3o2)c1)c1ccc(-c2cccc(Cl)c2)o1,11.5%
5,Cc1cc(C)c2oc(-c3cccc(NC(=O)c4cccc(F)c4)c3C)nc2c1,-0.821%
6,Cc1ccc2c(=O)c(C(=O)c3cccc(Cl)c3)cn(CC(=O)NCc3ccccc3)c2n1,-12.2%
7,O=C(Nc1ccc(S(=O)(=O)NCC2CCCO2)cc1)c1ccc(F)cc1 (configuration not stated),-71.5% (active)
8,Cc1ccc(CSc2oc(-c3cccs3)nc2S(=O)(=O)c2ccc(C)cc2)cc1,12.7%
9,COc1cccc(C(=O)NC2=NC(c3ccc(N(C)C)cc3)CC(=O)N2)c1 (configuration not stated),1.4%
10,CCOc1ccc(N(CC)C(=O)c2noc3c2COc2ccc(C)cc2-3)cc1,-7.27%
11,Cc1c(NC(=O)Cc2ccccc2)cccc1-c1nc2cccnc2s1,-66.4% (active)
12,N#C/C(=C\c1ccc(-c2cccc([N+](=O)[O-])c2)o1)C(=O)NCCN1CCOCC1,-67.8% (active)
13,CC(=O)c1ccc(NC(=O)CCNS(=O)(=O)c2cc(Br)cnc2N)cc1,31.8%
14,CCc1ccccc1NC(=O)CN(C)S(=O)(=O)c1ccc2c(c1)c(=O)n(C)c(=O)n2C,14.6%
15,Cc1ccc2oc3c(c(=O)c2c1)C(c1ccc(O)cc1)N(Cc1ccc2c(c1)OCO2)C3=O (configuration not stated),-1.21%
16,COC(=O)c1ccc(COc2ccc(C#N)cc2)o1,-13.9%
17,O=C(NCCc1ccccc1)c1ccc2c(c1)N(Cc1ccccc1)C(=O)c1ccccc1S2(=O)=O,3.01%
18,CCc1ccc2oc(-c3ccc(NC(=O)c4cc5ccccc5o4)cc3)nc2c1,37.7%
19,Cc1[nH]c(=O)c(C(=O)/C=C/c2ccccc2)c2c1CCCC2,-104% (active)
20,Cc1c2cnn(-c3ccccc3)c(=O)c2c(C)n1C(C)C(=O)Nc1ccc(Br)cc1F (configuration not stated),-30.3%
21,Cc1ccc(OCc2nc(C#N)c(N3CCCC3)o2)cc1,-14.4%
22,CCOC(=O)C1=C(c2ccccc2)N=C2SCC(=O)N2C1c1ccc(O)c(OC)c1 (configuration not stated),9.04%

row,SMILES,"activity change, negative = inhibition"
1,Cc1cccc(C(=O)N2CCc3cc(CNC(=O)Cc4ccc(F)cc4)ccc32)c1,5.96%
2,COc1cccc(-c2nc3ccc(N4CCN(C)CC4)cc3[nH]2)c1,-68.2% (active)
3,O=C(c1ccc2c(c1)N(Cc1ccc(F)cc1)C(=O)c1ccccc1S2(=O)=O)N1CCN(c2ccccn2)CC1,-76.7% (active) and -91.8% (active)
4,NC(c1csc(NC(=O)Nc2ccccc2Oc2ccccc2)n1)c1ccccc1Cl (configuration not stated),-24.7%
5,CCN(CC)c1ccc(C(=O)NNC(=O)CCc2nc3ccccc3c(=O)[nH]2)cc1,-64.9% (active)
6,CC(=O)c1cccc(NC(=O)CSc2nc3c(c(=O)[nH]2)CCC3)c1,-2.89%
7,Cc1ccc(NS(=O)(=O)c2ccc3c(c2)CC(=O)N3)cc1Cl,7.34%
8,COc1ccc(C2CC(=O)Nc3c2c(=O)nc2c(C)cccn32)cc1OC (configuration not stated),3.37%
9,O=C(NC1CC(=O)N(c2ccc(F)cc2)C1)C1CCCCC1 (configuration not stated),31.9%
10,N#CCC(=O)NC(=O)NCC1CC1,-12.8%
11,COc1ccc(-c2cc(=O)oc3cc(OC(C)C(=O)NCC4CCC(C(=O)O)CC4)ccc23)cc1 (configuration not stated),5.3%
12,CC1Cc2ccccc2N1S(=O)(=O)c1cccc(C(=O)NCC(c2ccco2)N2CCCC2)c1 (configuration not stated),-24%
13,CCCNC(=O)C1(C)CCCN(Cc2cccc(C(F)(F)F)c2)C1 (configuration not stated),-32.6%
14,CC1CCN(CCCNC(=O)CN2C(=O)CSc3ccc(S(=O)(=O)N4CCCCC4)cc32)CC1,16.9% and -5.47%
15,CCOC(=O)c1c(CN(C)C)n(-c2ccccc2)c2cc(Br)c(O)cc12,-35%
16,COc1ccc(N2CC(C(=O)NCCN3C(=O)S/C(=C\c4cccnc4)C3=O)CC2=O)c(OC)c1 (configuration not stated),24.9%
17,Cc1nc(=O)c(-c2ccccc2)c(C)n1-c1ccc(Br)cc1,-37%
18,CCN(CC)c1ccc(/C=N/NC(=O)c2cnccn2)c(O)c1,-98.7% (active)
19,Nc1ccc(C(=O)OCC(=O)NC2CCCc3ccccc32)cc1[N+](=O)[O-] (configuration not stated),-3.15%
20,O=C(CN1C(=O)COc2ccc(S(=O)(=O)N3CCOCC3)cc21)N1CCN(c2cccc(Cl)c2)CC1,-4.92%
21,CC(C)(C)C1CCC(C(=O)Nc2cccnc2)CC1 (configuration not stated),-93.5% (active)
